# Experimental data as given in PubChem BioAssay (Tox21).
# A number with no mark means an inactive call. Records with an inconclusive call do not appear. A call without a number means that no potency is given here. Calls of active or inactive are those of the source. Unless noted, calls follow the shape of the dose curve; as a rule, active = well fitted curve in the direction sought with a large enough effect in the repeat runs; inconclusive = weak or mixed curves; inactive = no such curve, though single readings can be large; an effect the other way counts as inactive or inconclusive.
# How the values were obtained:
# [1] = qHTS assay for small molecule agonists of the p53 signaling pathway (AID 651631; calls by dose curve; also: nearly all actives have a fitted effect of over 15% in size)
# Outline: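 Readout was fluorescence from the LiveBLAzer FRET substrate, applied for 2 h at room temperature after 16 h compound exposure at 37 °C. Cells were the p53RE-bla HCT-116 line, with beta-lactamase driven by p53 response elements.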
# [2] = qHTS assay for small molecules that induce genotoxicity in human embryonic kidney cells expressing luciferase-tagged ATAD5 (AID 651632); also: nearly all actives have a fitted effect of over 15% in size
# Outline: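 Reporter cells (HEK293T) express luciferase-tagged ATAD5, a protein that accumulates after DNA damage. Treat 16 hr at 37C/5% CO2, add Amplite, wait 30 min at RT, and read luminescence.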
# [3] = qHTS assay for small molecule agonists of the p53 signaling pathway - cell viability (AID 651633; calls by dose curve; also: series mostly up to about 83 µM; nearly all actives have a fitted effect of over 30% in size)
# Outline: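 Viability counter-read: CellTiter-Glo luminescence (30 min, room temperature) in the same p53RE-bla plates. These plates had been exposed to compounds for 16 h at 37 C.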
# [4] = qHTS assay for small molecules that induce genotoxicity in human embryonic kidney cells expressing luciferase-tagged ATAD5 - cell viability (AID 651634; calls by dose curve; also: nearly all actives have a fitted effect of over 25% in size)
# Outline: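 Seeding of 2,000 HEK293T ATAD5-luciferase cells per well preceded pin-tool compound transfer. Plates sat 15.5 hr at 37C under 5% CO2, then fluorescence was read after 30 min with CellTiter-Fluor.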
# [5] = qHTS assay for small molecule disruptors of the mitochondrial membrane potential - cell viability (AID 720634; calls by dose curve;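 also: human HepG2 liver cancer cells; series mostly up to about 83 µM; nearly all actives have a fitted effect of over 20% in size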)
# Outline: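 Measuring cytotoxicity alongside mitochondrial potential, the screen quantified ATP by luminescence in HepG2 cells after 1 hr compound incubation and a 30 min room-temperature CellTiter-Glo step.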
# [6] = qHTS assay for small molecule disruptors of the mitochondrial membrane potential (AID 720635); also: potency is read from the fitted curve at half-maximal effect
# Outline: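 Mitochondrial membrane potential tracked with Mito-MPS dye, red aggregates (ex 540/em 590 nm) against green monomers (ex 490/em 535 nm). Compound treatment 1 hr at 37C, dye 30 min in HepG2.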
# [7] = qHTS assay to test for compound auto fluorescence at 590 nm (red) in HepG2 cells (AID 720674)
# Outline: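 Red autofluorescence (Ex/Em 540/590 nm, Rose Bengal sodium equivalents) was measured in HepG2 cells, 2,000 per well in MEM plus 10% FBS, plated overnight at 37 C. Readings were taken 1 hr after adding 23 nL compound or DMSO, at 37 C and 5% CO2.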
# [8] = qHTS assay to test for compound auto fluorescence at 535 nm (green) in HepG2 cells (AID 720675)
# [9] = qHTS assay to test for compound auto fluorescence at 590 nm (red) in HEK293 cells (AID 720679)
# Outline: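 Using HEK293 cells at 2,000 per well, the screen added 23 nL of each compound after cell attachment and incubated overnight (37C, 5% CO2). The plate reader then captured red-label fluorescence, Ex/Em 540/590nm.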
# [10] = qHTS assay to test for compound auto fluorescence at 535 nm (green) in HEK293 cells (AID 720680)
# [11] = qHTS assay to test for compound auto fluorescence at 460 nm (blue) in HEK293 cell free culture (AID 720681)
# Outline: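 Blue fluorescence (Ex 405/Em 460 nm, triamterene-equivalent) was read immediately after pin transfer of compound or DMSO into medium (DMEM, 10% FBS) without cells.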
# [12] = qHTS assay to test for compound auto fluorescence at 535 nm (green) in HEK293 cell free culture (AID 720682)
# Outline: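 Compounds were pin-transferred into cell-free DMEM with 10% FBS, and green fluorescence was read at excitation 485 nm and emission 535 nm. Intensities were expressed as fluorescein-equivalent values.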
# [13] = qHTS assay to test for compound auto fluorescence at 590 nm (red) in HEK293 cell free culture (AID 720683)
# Outline: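 Red-channel autofluorescence of compounds in culture medium (DMEM, 10% FBS), no cells, measured at 540/590 nm. Rose Bengal sodium is the reference fluorophore for equivalence.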
# [14] = qHTS assay to test for compound auto fluorescence at 590 nm (red) in HepG2 cell free culture (AID 720684)
# Outline: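 Plate contents were MEM with 10% FBS plus test compound or DMSO, no cells. Fluorescence was recorded with 540 nm excitation and 590 nm emission.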
# [15] = qHTS assay to test for compound auto fluorescence at 460 nm (blue) in HepG2 cell free culture (AID 720685)
# Outline: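 Compound (23 nL) or DMSO pinned into cell-free MEM with 10% FBS; blue fluorescence read at 405/460 nm excitation/emission, expressed as auto-fluorescence equivalency to triamterene.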
# [16] = qHTS assay to test for compound auto fluorescence at 535 nm (green) in HepG2 cell free culture (AID 720686)
# [17] = qHTS assay to test for compound auto fluorescence at 460 nm (blue) in HepG2 cells (AID 720687)
# Outline: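 Blue-channel autofluorescence (Ex/Em 405/460 nm, triamterene-equivalent) was measured after 1 hr compound exposure at 37 C, 5% CO2. Cells were HepG2, plated overnight at 37 C in MEM plus 10% FBS.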
# [18] = target: Glucocorticoid receptor (Homo sapiens) (UniProt P04150); test: qHTS assay to identify small molecule antagonists of the glucocorticoid receptor (GR) signaling pathway (AID 720692; active = well fitted inhibition curve with a large enough effect in the signal ratio in the repeat runs, not every such curve was filed as active; the % refers to the signal ratio)
# Outline: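 Dexamethasone (5 nM final) stimulated a stably integrated GRE-beta-lactamase reporter in HeLa cells during 18 h co-incubation with compounds; signal was quantified as fluorescence intensity of B/G FRET substrate after 2 h.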
# [19] = qHTS assay to identify small molecule antagonists of the glucocorticoid receptor (GR) signaling pathway - cell viability counter screen (AID 720693); also: nearly all actives have a fitted effect of over 55% in size
# [20] = qHTS assay for identifying genotoxic compounds that show differential cytotoxicity against isogenic chicken DT40 cell lines with known DNA damage response pathways - wild type cell line (AID 743012); also: nearly all actives have a fitted effect of over 60% in size
# Outline: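 Using parental DT40 (300 cells/well), compounds delivered in DMSO incubate 40 h at 37 C/5% CO2. CellTiter-Glo reagent then stands 30 min at room temperature, and luminescence gives cell viability.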
# [21] = qHTS assay for identifying genotoxic compounds that show differential cytotoxicity against isogenic chicken DT40 cell lines with known DNA damage response pathways - Rev3 mutant cell line (AID 743014); also: nearly all actives have a fitted effect of over 55% in size
# [22] = qHTS assay for identifying genotoxic compounds that show differential cytotoxicity against isogenic chicken DT40 cell lines with known DNA damage response pathways - Rad54/Ku70 mutant cell line (AID 743015); also: nearly all actives have a fitted effect of over 60% in size
# [23] = target: Androgen receptor (Homo sapiens) (UniProt P10275); test: qHTS assay to identify small molecule antagonists of the androgen receptor (AR) signaling pathway (AID 743035; active = well fitted inhibition curve with a large enough effect in the signal ratio in the repeat runs, not every such curve was filed as active; the % refers to the signal ratio)
# Outline: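 Using qHTS, AR-UAS-bla GripTite HEK293 cells received compound, then R1881, and were cultured 16 h at 37C/5% CO2 before a 2 h room-temperature LiveBLAzer B/G FRET substrate step and fluorescence measurement.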
# [24] = target: Androgen receptor (Homo sapiens) (UniProt P10275); test: qHTS assay to identify small molecule agonists of the androgen receptor (AR) signaling pathway using the MDA cell line (AID 743040; also: potency is read from the fitted curve at half-maximal effect; nearly all actives have a fitted effect of over 20% in size)
# Outline: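 After a 5 h incubation at 37C and 0% CO2, MDA-kb2 reporter cells were dosed with compounds in DMSO and kept 16 h under the same conditions. Luciferase activity was then read as luminescence with ONE-Glo.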
# [25] = qHTS assay to identify small molecule antagonists of the androgen receptor (AR) signaling pathway using the MDA cell line - cell viability counter screen (AID 743041; also: nearly all actives have a fitted effect of over 45% in size)
# Outline: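 R1881-driven MDA-kb2 AR-luc cells, 3,000/well, were dosed with library compounds for 16 h; cell health came from CellTiter-Fluor fluorescence in the reporter wells.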
# [26] = target: Androgen receptor (Homo sapiens) (UniProt P10275); test: qHTS assay to identify small molecule antagonists of the androgen receptor (AR) signaling pathway using the MDA cell line (AID 743042; also: nearly all actives have a fitted effect of over 55% in size)
# Outline: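 Antagonist mode: compounds plus R1881 agonist added to MDA-kb2 AR-luc cells, incubated 16 h at 37C. Luciferase reporter luminescence quantified, with multiplexed CellTiter-Fluor readout for cell viability.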
# [27] = qHTS assay to identify small molecule antagonists of the thyroid receptor (TR) signaling pathway (AID 743065); also: series mostly up to about 70 µM; nearly all actives have a fitted effect of over 55% in size
# Outline: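 Antagonism measured as loss of luciferase signal in GH3 cells stably carrying a TRE-luciferase reporter, co-treated with compound and T3 (1 nM final) for 23.5 h at 37 C. Viability was read in the same well by CellTiter-Fluor.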
# [28] = tested on: thyroid hormone receptor (rat, GH3 cells); test: qHTS assay to identify small molecule agonists of the thyroid receptor (TR) signaling pathway (AID 743066; calls by dose curve)
# [29] = qHTS assay to identify small molecule antagonists of the estrogen receptor alpha (ER-alpha) signaling pathway - cell viability counter screen (AID 743074; calls by dose curve;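 also: HEK293 cells carrying ER-alpha-UAS-bla reporter stimulated with 17beta-estradiol; nearly all actives have a fitted effect of over 45% in size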)
# [30] = qHTS assay to identify small molecule antagonists of the estrogen receptor alpha (ER-alpha) signaling pathway using the BG1 cell line - cell viability counter screen (AID 743081);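 also: compound given together with 17beta-estradiol as the ER stimulus; series mostly up to about 70 µM; nearly all actives have a fitted effect of over 45% in size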
# Aromatase (Homo sapiens) = Aromatase (Homo sapiens) (UniProt P11511); test: qHTS assay to identify aromatase inhibitors (AID 743083)
# [31] = qHTS assay to identify aromatase inhibitors - cell viability counter screen (AID 743084)
# [32] = target: Aryl hydrocarbon receptor (Homo sapiens) (UniProt P35869); test: qHTS assay to identify small molecule that activate the aryl hydrocarbon receptor (AhR) signaling pathway (AID 743085);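 also: HG2L7.5c1 human HepG2 liver cells with stably integrated DRE-driven firefly reporter; series mostly up to about 70 µM; nearly all actives have a fitted effect of over 15% in size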
# Outline: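 Luminescence (ONE-Glo) from a dioxin-responsive-element luciferase reporter in HG2L7.5c1 HepG2 cells after 24 hr compound exposure at 37C; viability measured by CellTiter-Fluor fluorescence beforehand.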
# [33] = target: Peroxisome proliferator-activated receptor gamma (Homo sapiens) (UniProt P37231); test: qHTS assay to identify small molecule agonists of the peroxisome proliferator-activated receptor gamma (PPARg) signaling pathway (AID 743094; active = well fitted activation curve with a large enough effect in the signal ratio in the repeat runs, not every such curve was filed as active; the % refers to the signal ratio)
# Outline: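 Following 5 h plating at 37C, PPARg-bla HEK293H cells receive compound or DMSO for 17 h; fluorescence intensity is recorded after LiveBLAzer B/G loading for 1 h at room temperature.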
# [34] = qHTS assay to identify small molecule phospholipidosis (PLD) inducers (AID 1259344; active = well fitted curve in the direction sought with a large enough effect; an effect the other way counts as inactive or inconclusive)
# Outline: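 Fluorescent phospholipid staining (LipidTOX Red) measured by automated microscopy in fixed HepG2 cells after 24 h treatment; nuclei counterstained with Hoechst 33342; amiodarone as reference inducer.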
# [35] = target: Nuclear receptor subfamily 1 group I member 2 (Rattus norvegicus) (UniProt Q9R1A7); test: Rat pregnane X receptor (rPXR) activation by small molecules, qHTS assay (AID 1346983); details: rPXR luciferase reporter cells, One-Glo luminescence, 24 h; max activation: active compounds read high; also: nearly all actives have a fitted effect of over 20% in size
# Outline: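 Luminescent readout (One-Glo luciferase, 30 min room temperature) followed 24 hr compound treatment at 37 C of rPXR cells plated 2,000 per well and preincubated 5hr; qHTS format with compounds delivered in DMSO.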
# [36] = target: Nuclear receptor subfamily 1 group I member 2 (Homo sapiens) (UniProt O75469); test: CYP3A4 induction through human pregnane X receptor (PXR) by small molecules, qHTS assay (AID 1346984); also: nearly all actives have a fitted effect of over 40% in size
# Outline: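 qHTS, concentration-response format: HepG2 DPX-2 line, PXR/CYP3A4-luc. Exposure 24 h, 37C. Substrate Luciferin-IPA 3uM final, 3 h. Detection One-Glo, 30 min RT.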
# [37] = target: Nuclear receptor subfamily 1 group I member 2 (Homo sapiens) (UniProt O75469); test: Human pregnane X receptor (PXR) activation by small molecules, qHTS assay (AID 1346985); also: nearly all actives have a fitted effect of over 40% in size
# Outline: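 DPX-2 cells (HepG2 co-transfected with a PXR response element and a CYP3A4-promoter luciferase construct) were seeded at 2,000 per well, rested 5 hr at 37C, then exposed to DMSO-dissolved compounds for 24 hr. Activation was read as luciferase luminescence.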
# Androgen receptor (Homo sapiens), sequence (P10275 whole entry, looked up): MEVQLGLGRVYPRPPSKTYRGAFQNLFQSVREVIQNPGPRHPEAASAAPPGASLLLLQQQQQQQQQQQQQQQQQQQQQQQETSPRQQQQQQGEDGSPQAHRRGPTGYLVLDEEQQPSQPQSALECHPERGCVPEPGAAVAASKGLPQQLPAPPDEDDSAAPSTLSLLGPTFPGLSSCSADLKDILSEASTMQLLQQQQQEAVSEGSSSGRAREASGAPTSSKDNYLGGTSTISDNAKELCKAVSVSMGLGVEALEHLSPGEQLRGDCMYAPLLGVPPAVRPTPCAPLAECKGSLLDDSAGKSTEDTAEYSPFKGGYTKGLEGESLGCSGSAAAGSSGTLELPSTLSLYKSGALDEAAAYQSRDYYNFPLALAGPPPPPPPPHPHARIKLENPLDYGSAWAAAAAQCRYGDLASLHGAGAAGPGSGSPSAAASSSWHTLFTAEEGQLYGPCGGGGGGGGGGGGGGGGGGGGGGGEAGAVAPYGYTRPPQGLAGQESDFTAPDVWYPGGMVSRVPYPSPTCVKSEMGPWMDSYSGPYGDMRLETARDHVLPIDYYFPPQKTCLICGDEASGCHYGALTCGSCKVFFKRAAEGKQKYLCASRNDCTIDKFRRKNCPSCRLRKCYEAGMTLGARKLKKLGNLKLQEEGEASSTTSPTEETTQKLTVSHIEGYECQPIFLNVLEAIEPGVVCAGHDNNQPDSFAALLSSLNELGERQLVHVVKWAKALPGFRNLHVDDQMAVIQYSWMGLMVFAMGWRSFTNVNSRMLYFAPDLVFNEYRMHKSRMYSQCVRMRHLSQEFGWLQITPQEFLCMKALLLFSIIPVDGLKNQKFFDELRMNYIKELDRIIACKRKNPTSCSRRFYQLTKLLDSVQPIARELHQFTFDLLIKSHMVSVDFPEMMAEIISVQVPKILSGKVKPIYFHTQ
# Aromatase (Homo sapiens), sequence (P11511 whole entry, looked up): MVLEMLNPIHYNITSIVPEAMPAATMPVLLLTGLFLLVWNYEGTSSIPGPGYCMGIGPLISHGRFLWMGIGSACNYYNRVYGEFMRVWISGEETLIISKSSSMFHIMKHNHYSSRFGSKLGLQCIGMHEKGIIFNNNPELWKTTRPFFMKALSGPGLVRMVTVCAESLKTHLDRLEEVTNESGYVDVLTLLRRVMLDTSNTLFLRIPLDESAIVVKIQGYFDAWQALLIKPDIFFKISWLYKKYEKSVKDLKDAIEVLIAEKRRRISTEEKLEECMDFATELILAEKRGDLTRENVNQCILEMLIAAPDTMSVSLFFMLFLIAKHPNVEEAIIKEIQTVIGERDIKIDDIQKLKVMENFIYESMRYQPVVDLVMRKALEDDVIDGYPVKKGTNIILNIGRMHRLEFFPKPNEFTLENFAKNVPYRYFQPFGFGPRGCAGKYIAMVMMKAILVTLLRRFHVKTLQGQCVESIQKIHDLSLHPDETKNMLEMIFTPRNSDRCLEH
# Aryl hydrocarbon receptor (Homo sapiens), sequence (P35869 whole entry, looked up): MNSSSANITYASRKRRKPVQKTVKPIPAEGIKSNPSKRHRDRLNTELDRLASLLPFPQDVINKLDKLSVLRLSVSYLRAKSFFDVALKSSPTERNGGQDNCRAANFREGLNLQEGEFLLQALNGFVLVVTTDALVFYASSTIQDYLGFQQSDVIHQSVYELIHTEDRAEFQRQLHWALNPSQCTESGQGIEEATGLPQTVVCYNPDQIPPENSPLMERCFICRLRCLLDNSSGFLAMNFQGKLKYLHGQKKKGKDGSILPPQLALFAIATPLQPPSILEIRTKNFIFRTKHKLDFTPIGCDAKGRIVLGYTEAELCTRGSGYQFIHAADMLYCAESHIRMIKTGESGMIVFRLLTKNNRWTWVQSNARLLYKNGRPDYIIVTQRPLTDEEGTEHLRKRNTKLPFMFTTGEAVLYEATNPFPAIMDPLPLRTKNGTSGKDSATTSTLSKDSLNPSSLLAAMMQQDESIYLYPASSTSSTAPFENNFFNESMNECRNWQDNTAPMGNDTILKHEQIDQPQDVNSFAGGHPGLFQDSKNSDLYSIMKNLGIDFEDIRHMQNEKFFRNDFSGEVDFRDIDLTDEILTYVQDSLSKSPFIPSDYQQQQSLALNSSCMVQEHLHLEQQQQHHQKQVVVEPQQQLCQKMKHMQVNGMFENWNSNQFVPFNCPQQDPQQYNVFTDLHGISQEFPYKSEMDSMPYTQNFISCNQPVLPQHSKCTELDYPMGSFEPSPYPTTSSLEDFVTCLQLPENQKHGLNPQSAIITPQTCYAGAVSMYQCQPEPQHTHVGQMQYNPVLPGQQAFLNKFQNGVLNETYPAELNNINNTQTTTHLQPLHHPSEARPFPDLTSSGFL
# Peroxisome proliferator-activated receptor gamma (Homo sapiens), sequence (P37231 whole entry, looked up): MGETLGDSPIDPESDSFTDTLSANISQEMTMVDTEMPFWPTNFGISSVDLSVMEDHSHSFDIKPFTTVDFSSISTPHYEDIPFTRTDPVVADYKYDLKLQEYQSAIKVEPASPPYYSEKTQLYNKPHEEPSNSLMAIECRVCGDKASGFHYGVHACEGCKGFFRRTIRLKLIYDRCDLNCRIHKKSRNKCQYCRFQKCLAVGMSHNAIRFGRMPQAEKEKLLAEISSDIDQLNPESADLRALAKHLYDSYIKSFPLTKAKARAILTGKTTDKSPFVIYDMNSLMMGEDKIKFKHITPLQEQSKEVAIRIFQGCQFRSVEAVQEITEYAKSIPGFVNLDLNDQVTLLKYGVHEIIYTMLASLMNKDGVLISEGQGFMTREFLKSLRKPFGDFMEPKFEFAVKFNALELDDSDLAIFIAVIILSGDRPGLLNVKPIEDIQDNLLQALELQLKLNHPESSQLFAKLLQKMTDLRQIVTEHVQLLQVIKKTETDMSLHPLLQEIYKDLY
# Nuclear receptor subfamily 1 group I member 2 (Rattus norvegicus), sequence (Q9R1A7 whole entry, looked up): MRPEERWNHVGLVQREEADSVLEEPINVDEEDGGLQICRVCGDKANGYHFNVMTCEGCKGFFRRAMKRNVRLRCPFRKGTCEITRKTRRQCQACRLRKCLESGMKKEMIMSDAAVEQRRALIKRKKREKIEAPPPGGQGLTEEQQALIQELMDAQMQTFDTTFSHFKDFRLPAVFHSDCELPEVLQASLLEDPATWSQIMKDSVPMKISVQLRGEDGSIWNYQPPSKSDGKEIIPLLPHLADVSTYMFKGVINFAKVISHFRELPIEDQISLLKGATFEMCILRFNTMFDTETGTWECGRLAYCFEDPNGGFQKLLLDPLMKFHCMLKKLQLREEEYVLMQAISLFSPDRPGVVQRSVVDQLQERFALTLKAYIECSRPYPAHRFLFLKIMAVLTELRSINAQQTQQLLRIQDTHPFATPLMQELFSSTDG
# Glucocorticoid receptor (Homo sapiens), sequence (P04150 whole entry, looked up): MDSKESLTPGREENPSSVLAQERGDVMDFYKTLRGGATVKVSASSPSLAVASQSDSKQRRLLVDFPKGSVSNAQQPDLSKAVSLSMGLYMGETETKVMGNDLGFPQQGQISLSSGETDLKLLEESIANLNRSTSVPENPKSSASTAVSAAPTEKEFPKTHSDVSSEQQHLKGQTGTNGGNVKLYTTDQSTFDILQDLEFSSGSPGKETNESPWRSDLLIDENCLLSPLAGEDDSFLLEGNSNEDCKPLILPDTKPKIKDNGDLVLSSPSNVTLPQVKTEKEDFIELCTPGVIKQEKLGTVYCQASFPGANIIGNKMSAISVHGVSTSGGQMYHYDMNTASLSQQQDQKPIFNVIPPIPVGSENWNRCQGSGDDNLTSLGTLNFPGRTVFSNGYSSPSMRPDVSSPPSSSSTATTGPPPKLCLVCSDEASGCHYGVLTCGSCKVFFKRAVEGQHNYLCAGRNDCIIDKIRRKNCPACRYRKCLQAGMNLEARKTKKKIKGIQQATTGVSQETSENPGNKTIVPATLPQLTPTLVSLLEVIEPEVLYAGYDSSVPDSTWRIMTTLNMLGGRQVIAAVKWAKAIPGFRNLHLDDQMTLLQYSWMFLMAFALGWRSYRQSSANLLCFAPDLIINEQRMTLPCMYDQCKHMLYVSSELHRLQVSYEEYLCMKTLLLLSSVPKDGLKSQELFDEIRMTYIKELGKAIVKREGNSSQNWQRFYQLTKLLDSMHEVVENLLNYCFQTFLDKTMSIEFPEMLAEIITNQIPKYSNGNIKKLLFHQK
smiles,measurement,setting,value
C[C@@H](CO)NC(=O)[C@@H]1C=C2c3cccc4[nH]cc(c34)C[C@H]2N(C)C1,Potency,[1],inactive
same,Potency,[2],inactive
same,Potency,[3],inactive
same,Potency,[4],inactive
same,Potency,[5],inactive
same,Potency,[6],9.44 µM (active)
same,outcome,[7],inactive
same,Potency,[8],inactive
same,outcome,[9],inactive
same,Potency,[10],inactive
same,Potency,[11],inactive
same,Potency,[12],inactive
same,outcome,[13],inactive
same,outcome,[14],inactive
same,Potency,[15],inactive
same,Potency,[16],inactive
same,Potency,[17],inactive
same,Potency,[18],inactive
same,Potency,[19],inactive
same,Potency,[20],inactive
same,Potency,[21],inactive
same,Potency,[22],inactive
same,Potency,[23],inactive
same,Potency,[24],26.6 µM (active)
same,Potency,[25],inactive
same,Potency,[26],inactive
same,Potency,[27],inactive
same,Potency,[28],inactive
same,Potency,[29],inactive
same,Potency,[30],inactive
same,Potency,Aromatase (Homo sapiens),inactive
same,Potency,[31],inactive
same,Potency,[32],inactive
same,Potency,[33],inactive
same,Potency,[34],inactive
same,max activation,[35],-0.825%
same,Potency,[36],inactive
same,Potency,[37],inactive
